Bioassay records as filed in PubChem BioAssay.
Rows were chosen to be rich in hits. Some 7% of all compounds tested hit in one or more screens of this group.
a7 integrin act – activators of alpha7 integrin expression for muscular dystrophy; 350,000 compounds, 0.064% hits; alpha7betagal myoblasts, beta-gal FDG fluorescence, 48 h; Potency, µM (highest dose often 38.3 µM), hits mostly activators; further: nearly all actives have a fitted effect of over 60% in size
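alpha7betagal+/- myoblasts (passage 13, 250/well) treated 48 h at 37C with compounds at 1:260 dilution of DMSO stock. Lysed, then beta-galactosidase activity read as FDG fluorescence (ex 480/em 540) after 30 min, with pre-read for autofluorescence.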
DRD3 agonist – activates the human D3 dopamine receptor | D3R DiscoveRx beta-arrestin cells, luminescence, 90 min | max activation, % | 410,000 compounds, 0.58% hits | AID 652048; in the data active means max activation above about 30%
Target sequence (P35462 whole entry, looked up): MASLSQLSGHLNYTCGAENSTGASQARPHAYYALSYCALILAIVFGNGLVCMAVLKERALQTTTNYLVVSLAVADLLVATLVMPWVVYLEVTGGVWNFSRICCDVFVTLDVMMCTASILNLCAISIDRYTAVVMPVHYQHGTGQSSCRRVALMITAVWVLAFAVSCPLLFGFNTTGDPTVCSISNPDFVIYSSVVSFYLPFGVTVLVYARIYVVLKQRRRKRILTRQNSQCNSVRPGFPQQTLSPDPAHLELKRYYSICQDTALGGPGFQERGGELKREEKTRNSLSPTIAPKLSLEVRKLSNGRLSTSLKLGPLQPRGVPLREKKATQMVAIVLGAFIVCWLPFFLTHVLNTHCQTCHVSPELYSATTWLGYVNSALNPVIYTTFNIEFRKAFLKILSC
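Agonist mode: compounds and dopamine controls were applied to plated cells for 90 min at 37 degrees C after an overnight attachment at 1500 cells/well. Luminescent read-out followed 30 - 60 minutes at room temperature with DiscoveRx detection reagent.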
ATXN viability – reduces viability in counter-screen for ATXN expression inhibitors; S2 cells (HEK-293 line with an ATXN2-luciferase reporter) viability, CellTiter-Fluor protease fluorescence, 24 h; Potency, µM (titrated, usually from 56.7 µM), most hits filed as cytotoxic; 400,000 compounds, 0.49% hits; further: nearly all actives have a fitted effect of over 40% in size
IL-1B inflam inh – inflammasome signaling inhibition, IL-1 beta readout; THP-1 LPS/ATP IL-1B secretion, AlphaLISA, 16 h; active compounds read low; activity change, % at 57.5 µM; 360,000 compounds, 4.7% hits; in the data active means activity change below about -50%; inconclusive means mostly about -30% to -49%
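THP-1 cells pretreated 1 hr with compounds (up to 57.5 uM final), then stimulated with LPS (250 ng/mL final) plus ATP (1.25 mM final); secreted IL-1B measured by AlphaLISA after 16 hr, decreased signal indicating inhibition.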
DRD3 antagonist – blocks the human D3 dopamine receptor | AID 652054 | D3R cells, DiscoveRx beta-arrestin luminescence, antagonist mode; active compounds read low | 360,000 compounds, 2.5% hits | max response, negative = inhibition, %; in the data active means max response below about -50%; inconclusive means no clear call, values can overlap the other calls
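Cells plated overnight at 1500 cells/well, then exposed to library compounds with dopamine controls for 90 minutes at 37 degrees C. DiscoveRx reagent added for 30–60 minutes at room temperature; luminescence read, quantitative HTS format.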
ATXN2 expr inh – reduces ATXN2 reporter expression in HEK-293 cells; 360,000 compounds, 0.72% hits; HEK-293 ATXN2-luciferase reporter, luminescence, 24 h; Potency, µM (doses to about 57 µM), usual class: inhibitors; AID 1745845; further: nearly all actives have a fitted effect of over 55% in size
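qHTS (up to 57 uM final) was run with 24 h compound exposure of reporter cells at 37 °C. Each well was multiplexed: SteadyGlo luminescence measured ATXN2-luciferase expression after a fluorogenic Gly-Phe-AFC viability readout (25 uM final).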
Numbers stand for hits; i = inactive; ? = inconclusive; nt = not tested or not shown. Unless noted, the call rests on the fitted dose curve; in most records, active means well fitted curve in the direction sought with a large enough effect; inconclusive means small, poorly fitted or top-dose-only effect, or another doubt; inactive means no such curve, though single readings can be large; an effect the other way counts as inactive or inconclusive.

SMILES | a7 integrin act | DRD3 agonist | ATXN viability | IL-1B inflam inh | DRD3 antagonist | ATXN2 expr inh
CCC(O)(CC)C(=O)N/N=C/c1cc(Br)cc(Br)c1O | i | i | i | i | -66 | ?
CCOC(=O)C(=CNc1cc(C)ccc1C)C(=O)OCC | i | i | i | i | i | i
Cc1nc(-c2cnn(-c3ccccc3)c2)c2cc(C)oc2n1 | i | i | i | i | i | i
Cc1ccc(O)c(CNc2cccc(C)n2)c1 | i | i | i | i | i | i
CC(C)C[C@H]1CN(CCCC[C@H]2CNC(=O)C(=O)N2Cc2ccccc2)C(=O)C(=O)N1Cc1ccccc1 | nt | i | i | i | i | i
CCc1c(C2(O)CCCCC2)[nH]c2cc(C(F)(F)F)ccc12 | i | i | 32µM | i | i | ?
CC1CC(=O)Nc2ccccc2N1C(=O)Nc1ccc(F)cc1 (stereo not drawn) | i | i | i | i | i | i
O=C(CNC(=O)c1cccs1)c1ccc([N+](=O)[O-])cc1 | i | i | i | i | i | i
Nc1nc2ccccc2n1Cc1ccc(Cl)c(Cl)c1 | i | i | i | -92 | i | ?
Cc1cc(C)n(-c2ncccc2[N+](=O)[O-])n1 | i | i | i | i | i | i
COc1ccccc1C(CCNCc1ccc(N(C)C)cc1)c1ccc(OC(C)C)cc1 (stereo not drawn) | i | i | 31.6µM | -100.7 | ? | nt
CCOC(=O)C(=CNc1cc(OC)ccc1-n1cccc1)C(=O)OCC | i | 51 | ? | ? | i | i
COc1ccc(NC(=O)C(NC(=O)/C=C\c2ccc3c(c2)OCO3)c2ccc(OC)cc2)cc1 (stereo not drawn) | nt | i | i | nt | nt | i
Cc1cccc(NCc2cc(Cl)ccc2O)n1 | i | i | i | -79 | i | i
CCCc1cc(=O)n2[nH]c(-c3ccco3)nc2n1 | i | 43 | i | i | i | i
O=c1oc2ccccc2c(N2CCCC2)c1[N+](=O)[O-] | i | i | i | i | i | i
Cc1cccc2nc(-c3cccnc3)c(Nc3ccc(C(C)C)cc3)n12 | nt | i | 13µM | nt | nt | 16µM
CCCCCCCCC(=O)N/N=C/c1cccc(Br)c1 | i | i | i | -59.9 | i | i
CCCC(=O)N1CCN(c2nc3ccc(Cl)cc3s2)CC1 | i | i | i | i | i | nt
COC(=O)c1ccc(N=NN2CCCCCC2)cc1 | i | i | i | -63 | i | i
O=C(Nc1cccc(C(F)(F)F)c1)C1Cc2c(-c3ccc(Cl)cc3)ccnc2O1 (stereo not drawn) | nt | i | ? | i | i | i
O=C(Nc1ccc(N2CCN(C(=O)c3ccccc3)CC2)cc1)c1ccc2c(c1)OCO2 | i | i | i | -78.4 | i | i
COC(=O)[C@@]12C[C@@H](CC(=O)NCc3cccc4ccccc34)C(=O)N(Cc3ccc4c(c3)OCO4)C1=CCC(C)(C)C2 | nt | i | nt | -87 | i | nt
O=S(=O)(NCCc1ccccc1)c1ccc(Cl)nc1 | i | i | i | i | i | i
C[C@H](CO)N1C[C@H](C)[C@@H](CN(C)C(=O)Nc2ccccc2)Oc2c(NC(=O)Nc3ccc(C(F)(F)F)cc3)cccc2C1=O | i | i | nt | i | i | ?
SMILES | a7 integrin act | DRD3 agonist | ATXN viability | IL-1B inflam inh | DRD3 antagonist | ATXN2 expr inh
Cn1cc(CN2CCc3sccc3C2)c(-c2ccccc2F)n1 | i | i | ? | i | -91 | nt
C=CC[C@@H](CC(=O)N(CCO)Cc1ccccc1)C(=O)N[C@H](COC(=O)[C@@H](CC=C)CC(=O)OC(C)(C)C)Cc1ccccc1 | i | i | ? | ? | i | ?
C/C(=C\c1ccccc1)CN1CCC(C(=O)N2CCC(C)CC2)CC1 | i | i | i | i | i | i
O=C(Nc1ccc(N2CCCCC2)c(Cl)c1)c1ccc2c(c1)OCCO2 | i | i | ? | i | i | i
CCOC(=O)CSc1cccc2cccnc12 | i | i | ? | i | ? | 20µM
NC(=NCc1ccccc1)NC(=O)c1nc(Cl)c(N)nc1N | nt | i | ? | -61 | i | ?
CN(C)CCC1c2ccc(Cl)cc2CCc2cccnc21 (stereo not drawn) (tested in a mixture with another compound) | i | i | i | -75 | i | i
c1csc(-c2nnc(NC3CCCCC3)c3ccccc23)c1 | i | i | ? | -92 | i | i
